Among the data in ChEMBL document CHEMBL2218924, “A broad activity screen in support of a chemogenomic map for kinase signalling research and drug discovery” (Biochem J, 2013) are residual activity values, retold here.

Assay [1] deals with Tyrosine-protein kinase SYK (Homo sapiens) (UniProt P43405). Conditions: at 10 µM.
Assay [2] concerns the target T1, Mitogen-activated protein kinase kinase kinase 7 (Homo sapiens) (UniProt O43318).
T1 sequence (whole entry): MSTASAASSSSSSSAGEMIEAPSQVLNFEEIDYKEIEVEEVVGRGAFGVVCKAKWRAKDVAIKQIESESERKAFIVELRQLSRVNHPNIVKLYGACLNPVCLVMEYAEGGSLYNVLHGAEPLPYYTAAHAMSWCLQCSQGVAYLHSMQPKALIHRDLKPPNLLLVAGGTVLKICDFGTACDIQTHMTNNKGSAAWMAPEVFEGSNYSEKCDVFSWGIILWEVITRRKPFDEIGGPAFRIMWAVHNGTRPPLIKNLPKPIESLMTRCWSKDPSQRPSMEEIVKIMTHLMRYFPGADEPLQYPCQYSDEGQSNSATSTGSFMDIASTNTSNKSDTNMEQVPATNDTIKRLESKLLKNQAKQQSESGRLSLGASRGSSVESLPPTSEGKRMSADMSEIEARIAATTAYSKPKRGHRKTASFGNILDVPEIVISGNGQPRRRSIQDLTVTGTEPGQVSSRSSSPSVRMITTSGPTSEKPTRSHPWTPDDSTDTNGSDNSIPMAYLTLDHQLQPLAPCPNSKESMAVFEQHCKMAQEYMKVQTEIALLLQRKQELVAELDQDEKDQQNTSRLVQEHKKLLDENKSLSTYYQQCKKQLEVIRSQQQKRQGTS
The note with it: at 1 µM.

For assay [3], the target named is T1, Mitogen-activated protein kinase kinase kinase 7 (Homo sapiens). The note with it: at 10 µM.
Assay [4] deals with T2, Serine/threonine-protein kinase TAO1 (Homo sapiens) (UniProt Q7L7X3).
T2 sequence (whole entry): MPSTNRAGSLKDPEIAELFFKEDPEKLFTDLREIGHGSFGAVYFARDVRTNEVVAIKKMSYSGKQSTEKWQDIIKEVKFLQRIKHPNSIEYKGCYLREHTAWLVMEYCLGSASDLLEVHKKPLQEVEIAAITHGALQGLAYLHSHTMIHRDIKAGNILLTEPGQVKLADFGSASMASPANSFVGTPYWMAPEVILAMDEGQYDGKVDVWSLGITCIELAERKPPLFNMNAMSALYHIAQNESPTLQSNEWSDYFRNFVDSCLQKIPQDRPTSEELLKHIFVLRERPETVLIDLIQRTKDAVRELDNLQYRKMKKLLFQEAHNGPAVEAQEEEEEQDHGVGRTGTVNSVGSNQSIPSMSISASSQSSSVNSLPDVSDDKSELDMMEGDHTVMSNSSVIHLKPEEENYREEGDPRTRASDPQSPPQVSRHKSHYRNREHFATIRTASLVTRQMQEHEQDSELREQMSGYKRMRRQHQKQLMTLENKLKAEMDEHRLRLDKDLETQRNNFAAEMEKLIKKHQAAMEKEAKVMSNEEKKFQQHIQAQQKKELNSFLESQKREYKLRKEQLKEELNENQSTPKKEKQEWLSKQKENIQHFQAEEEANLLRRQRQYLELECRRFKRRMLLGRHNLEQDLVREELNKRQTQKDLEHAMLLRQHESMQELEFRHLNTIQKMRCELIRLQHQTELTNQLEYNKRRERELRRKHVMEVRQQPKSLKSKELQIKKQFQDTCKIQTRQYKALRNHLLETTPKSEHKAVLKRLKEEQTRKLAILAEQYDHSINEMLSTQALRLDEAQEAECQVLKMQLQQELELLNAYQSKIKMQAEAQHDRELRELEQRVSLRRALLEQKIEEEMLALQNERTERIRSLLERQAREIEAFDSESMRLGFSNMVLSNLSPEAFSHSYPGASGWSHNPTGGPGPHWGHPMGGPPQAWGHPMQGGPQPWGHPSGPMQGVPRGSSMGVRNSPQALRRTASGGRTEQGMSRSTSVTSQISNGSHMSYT
Conditions: at 1 µM.

The target in assay [5] is T2, Serine/threonine-protein kinase TAO1 (Homo sapiens). Conditions: at 10 µM.
Assay [6] deals with T3, Serine/threonine-protein kinase TAO2 (Homo sapiens) (UniProt Q9UL54).
T3 sequence (whole entry): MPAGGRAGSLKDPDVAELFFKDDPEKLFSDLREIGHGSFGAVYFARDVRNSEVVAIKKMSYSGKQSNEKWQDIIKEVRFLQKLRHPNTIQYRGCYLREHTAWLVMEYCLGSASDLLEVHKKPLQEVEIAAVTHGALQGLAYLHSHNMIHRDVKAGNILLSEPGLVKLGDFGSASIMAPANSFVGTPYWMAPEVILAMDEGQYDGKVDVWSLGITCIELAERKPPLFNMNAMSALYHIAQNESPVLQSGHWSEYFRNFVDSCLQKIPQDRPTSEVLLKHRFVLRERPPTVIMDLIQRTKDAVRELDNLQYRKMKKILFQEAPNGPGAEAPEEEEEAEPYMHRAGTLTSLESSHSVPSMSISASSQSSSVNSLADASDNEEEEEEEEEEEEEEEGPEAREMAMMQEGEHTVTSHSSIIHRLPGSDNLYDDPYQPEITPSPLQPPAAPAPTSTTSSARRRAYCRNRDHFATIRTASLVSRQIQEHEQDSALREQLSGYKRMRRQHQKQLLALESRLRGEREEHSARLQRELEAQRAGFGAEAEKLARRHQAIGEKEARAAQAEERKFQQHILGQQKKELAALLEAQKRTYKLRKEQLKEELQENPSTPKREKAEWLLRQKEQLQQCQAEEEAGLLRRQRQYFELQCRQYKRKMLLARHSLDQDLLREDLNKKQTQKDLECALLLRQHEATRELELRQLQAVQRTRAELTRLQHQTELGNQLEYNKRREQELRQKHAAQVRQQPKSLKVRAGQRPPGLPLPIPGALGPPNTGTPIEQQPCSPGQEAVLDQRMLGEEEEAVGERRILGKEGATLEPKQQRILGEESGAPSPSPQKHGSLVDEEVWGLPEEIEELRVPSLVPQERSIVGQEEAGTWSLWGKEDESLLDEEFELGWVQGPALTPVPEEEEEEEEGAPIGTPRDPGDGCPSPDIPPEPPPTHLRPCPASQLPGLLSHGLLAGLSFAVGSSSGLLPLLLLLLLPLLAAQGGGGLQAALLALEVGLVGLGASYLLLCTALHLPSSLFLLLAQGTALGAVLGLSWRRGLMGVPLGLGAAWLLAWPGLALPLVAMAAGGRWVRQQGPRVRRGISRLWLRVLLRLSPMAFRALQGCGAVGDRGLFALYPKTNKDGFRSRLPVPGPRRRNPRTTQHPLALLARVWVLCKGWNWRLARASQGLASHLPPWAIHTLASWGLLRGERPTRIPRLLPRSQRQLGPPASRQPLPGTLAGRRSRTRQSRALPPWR
The note with it: at 1 µM.

For assay [7], the target named is T3, Serine/threonine-protein kinase TAO2 (Homo sapiens). Conditions: at 10 µM.
Assay [8] deals with T4, Serine/threonine-protein kinase TAO3 (Homo sapiens) (UniProt Q9H2K8).
T4 sequence (whole entry): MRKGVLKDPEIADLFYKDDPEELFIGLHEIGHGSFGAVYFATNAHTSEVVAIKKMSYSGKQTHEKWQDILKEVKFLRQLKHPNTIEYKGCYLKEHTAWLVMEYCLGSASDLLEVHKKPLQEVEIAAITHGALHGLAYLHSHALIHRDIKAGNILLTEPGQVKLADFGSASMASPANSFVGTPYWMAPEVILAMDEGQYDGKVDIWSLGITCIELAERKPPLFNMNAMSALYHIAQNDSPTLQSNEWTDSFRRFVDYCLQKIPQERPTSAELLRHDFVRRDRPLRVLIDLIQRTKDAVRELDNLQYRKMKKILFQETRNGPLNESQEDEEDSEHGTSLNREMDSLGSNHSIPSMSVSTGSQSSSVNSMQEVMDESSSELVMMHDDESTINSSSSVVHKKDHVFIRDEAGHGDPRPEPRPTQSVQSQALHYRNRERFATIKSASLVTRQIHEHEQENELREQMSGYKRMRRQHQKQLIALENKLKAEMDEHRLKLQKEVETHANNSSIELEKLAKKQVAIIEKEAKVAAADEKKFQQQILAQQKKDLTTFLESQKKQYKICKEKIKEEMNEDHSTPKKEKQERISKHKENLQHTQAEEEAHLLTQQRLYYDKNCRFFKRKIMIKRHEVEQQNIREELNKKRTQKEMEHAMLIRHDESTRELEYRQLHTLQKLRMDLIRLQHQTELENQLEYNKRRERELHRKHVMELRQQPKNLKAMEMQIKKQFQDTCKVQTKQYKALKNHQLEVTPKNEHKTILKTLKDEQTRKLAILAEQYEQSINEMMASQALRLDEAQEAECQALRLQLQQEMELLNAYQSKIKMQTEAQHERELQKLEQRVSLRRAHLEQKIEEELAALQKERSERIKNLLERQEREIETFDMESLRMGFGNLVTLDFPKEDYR
Conditions: at 1 µM.

Assay [9] addresses T4, Serine/threonine-protein kinase TAO3 (Homo sapiens). The note with it: at 10 µM.
Assay [10] addresses T5, Serine/threonine-protein kinase TBK1 (Homo sapiens) (UniProt Q9UHD2).
T5 sequence (whole entry): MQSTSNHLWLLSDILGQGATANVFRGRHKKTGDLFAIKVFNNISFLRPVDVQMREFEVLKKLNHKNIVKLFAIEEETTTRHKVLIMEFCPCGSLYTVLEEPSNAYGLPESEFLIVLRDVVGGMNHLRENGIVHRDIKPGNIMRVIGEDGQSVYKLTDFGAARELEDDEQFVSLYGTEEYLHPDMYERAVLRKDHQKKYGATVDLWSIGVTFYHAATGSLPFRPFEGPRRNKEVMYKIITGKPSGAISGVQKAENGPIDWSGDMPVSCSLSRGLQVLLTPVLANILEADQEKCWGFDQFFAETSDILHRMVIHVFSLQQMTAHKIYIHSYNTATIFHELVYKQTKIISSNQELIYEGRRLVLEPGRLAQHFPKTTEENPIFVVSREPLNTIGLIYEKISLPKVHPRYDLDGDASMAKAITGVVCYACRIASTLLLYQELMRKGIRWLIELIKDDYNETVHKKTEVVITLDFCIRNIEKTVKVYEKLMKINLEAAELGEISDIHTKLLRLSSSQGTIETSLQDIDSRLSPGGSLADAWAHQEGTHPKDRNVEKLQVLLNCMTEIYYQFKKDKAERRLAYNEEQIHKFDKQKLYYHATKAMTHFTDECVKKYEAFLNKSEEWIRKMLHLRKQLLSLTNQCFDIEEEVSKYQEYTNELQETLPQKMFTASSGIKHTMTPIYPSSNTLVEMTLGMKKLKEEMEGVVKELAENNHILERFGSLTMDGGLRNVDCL
Conditions: at 1 µM.

The structures appear in SMILES notation.

In the case of `NC(=O)c1ccc2[nH]c(-c3ccc(Oc4ccc(Cl)cc4)cc3)nc2c1`, the residual activity in assay [1] was found to be 96%; in assay [2], 92%; in assay [3], 81%; in [4] it was 89%; in assay [5] it was 72%; in assay [6], 88%. Moreover, the residual activity in assay [7] is 99%; in assay [8], 98%; in assay [9] it was 79%; in assay [10] it was 67%.
